Experimental data reported in ChEMBL document CHEMBL1961873, “Compounds: GSK PKIS; Assays: Nanosyn kinase panel” (2012).

What was measured:
[1] = system: Tyrosine-protein kinase ABL1 (Homo sapiens), P00519 [T315I]; settings: at 1 µM
[2] = system: Tyrosine-protein kinase ABL1 (Homo sapiens), P00519 [Y253F]; settings: at 0.1 µM
[3] = system: Tyrosine-protein kinase ABL1 (Homo sapiens), P00519 [Y253F]; settings: at 1 µM
[4] = target: Tyrosine-protein kinase ABL1 (Homo sapiens) (UniProt P00519); settings: at 0.1 µM
[5] = target: Tyrosine-protein kinase ABL1 (Homo sapiens) (UniProt P00519); settings: at 1 µM
[6] = target: ALK tyrosine kinase receptor (Homo sapiens) (UniProt Q9UM73); settings: at 0.1 µM
[7] = target: ALK tyrosine kinase receptor (Homo sapiens) (UniProt Q9UM73); settings: at 1 µM
[8] = target: Tyrosine-protein kinase ABL2 (Homo sapiens) (UniProt P42684); settings: at 0.1 µM
[9] = target: Tyrosine-protein kinase ABL2 (Homo sapiens) (UniProt P42684); settings: at 1 µM
[10] = target: Tyrosine-protein kinase receptor UFO (Homo sapiens) (UniProt P30530); settings: at 0.1 µM;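 note: values are mean percent inhibition of AXL from the GSK PKIS screen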
Tyrosine-protein kinase receptor UFO (Homo sapiens), sequence (P30530 whole entry): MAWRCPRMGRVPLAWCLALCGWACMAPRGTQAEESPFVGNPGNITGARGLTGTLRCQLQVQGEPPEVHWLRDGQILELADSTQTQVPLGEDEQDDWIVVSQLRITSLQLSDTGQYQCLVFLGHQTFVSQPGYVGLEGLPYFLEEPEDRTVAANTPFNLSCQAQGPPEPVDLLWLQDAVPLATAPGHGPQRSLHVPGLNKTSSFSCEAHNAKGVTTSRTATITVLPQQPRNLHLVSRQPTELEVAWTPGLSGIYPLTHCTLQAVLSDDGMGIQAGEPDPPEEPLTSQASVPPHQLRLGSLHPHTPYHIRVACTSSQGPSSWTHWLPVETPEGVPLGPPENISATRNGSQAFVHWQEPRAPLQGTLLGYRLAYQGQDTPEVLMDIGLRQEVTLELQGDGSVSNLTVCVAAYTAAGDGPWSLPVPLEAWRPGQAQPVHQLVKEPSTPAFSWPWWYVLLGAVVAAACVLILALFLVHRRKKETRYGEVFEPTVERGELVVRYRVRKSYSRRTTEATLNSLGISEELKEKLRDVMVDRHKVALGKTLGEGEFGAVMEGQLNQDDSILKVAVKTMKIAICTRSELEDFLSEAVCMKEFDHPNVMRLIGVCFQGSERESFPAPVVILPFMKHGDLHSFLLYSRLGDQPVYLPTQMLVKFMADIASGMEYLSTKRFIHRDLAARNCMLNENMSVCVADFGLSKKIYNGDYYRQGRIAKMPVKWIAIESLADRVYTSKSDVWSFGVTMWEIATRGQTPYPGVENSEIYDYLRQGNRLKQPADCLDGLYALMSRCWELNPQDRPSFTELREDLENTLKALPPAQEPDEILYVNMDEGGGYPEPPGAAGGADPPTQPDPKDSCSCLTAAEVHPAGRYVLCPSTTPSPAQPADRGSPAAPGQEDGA

Tyrosine-protein kinase ABL2 (Homo sapiens), sequence (P42684 whole entry): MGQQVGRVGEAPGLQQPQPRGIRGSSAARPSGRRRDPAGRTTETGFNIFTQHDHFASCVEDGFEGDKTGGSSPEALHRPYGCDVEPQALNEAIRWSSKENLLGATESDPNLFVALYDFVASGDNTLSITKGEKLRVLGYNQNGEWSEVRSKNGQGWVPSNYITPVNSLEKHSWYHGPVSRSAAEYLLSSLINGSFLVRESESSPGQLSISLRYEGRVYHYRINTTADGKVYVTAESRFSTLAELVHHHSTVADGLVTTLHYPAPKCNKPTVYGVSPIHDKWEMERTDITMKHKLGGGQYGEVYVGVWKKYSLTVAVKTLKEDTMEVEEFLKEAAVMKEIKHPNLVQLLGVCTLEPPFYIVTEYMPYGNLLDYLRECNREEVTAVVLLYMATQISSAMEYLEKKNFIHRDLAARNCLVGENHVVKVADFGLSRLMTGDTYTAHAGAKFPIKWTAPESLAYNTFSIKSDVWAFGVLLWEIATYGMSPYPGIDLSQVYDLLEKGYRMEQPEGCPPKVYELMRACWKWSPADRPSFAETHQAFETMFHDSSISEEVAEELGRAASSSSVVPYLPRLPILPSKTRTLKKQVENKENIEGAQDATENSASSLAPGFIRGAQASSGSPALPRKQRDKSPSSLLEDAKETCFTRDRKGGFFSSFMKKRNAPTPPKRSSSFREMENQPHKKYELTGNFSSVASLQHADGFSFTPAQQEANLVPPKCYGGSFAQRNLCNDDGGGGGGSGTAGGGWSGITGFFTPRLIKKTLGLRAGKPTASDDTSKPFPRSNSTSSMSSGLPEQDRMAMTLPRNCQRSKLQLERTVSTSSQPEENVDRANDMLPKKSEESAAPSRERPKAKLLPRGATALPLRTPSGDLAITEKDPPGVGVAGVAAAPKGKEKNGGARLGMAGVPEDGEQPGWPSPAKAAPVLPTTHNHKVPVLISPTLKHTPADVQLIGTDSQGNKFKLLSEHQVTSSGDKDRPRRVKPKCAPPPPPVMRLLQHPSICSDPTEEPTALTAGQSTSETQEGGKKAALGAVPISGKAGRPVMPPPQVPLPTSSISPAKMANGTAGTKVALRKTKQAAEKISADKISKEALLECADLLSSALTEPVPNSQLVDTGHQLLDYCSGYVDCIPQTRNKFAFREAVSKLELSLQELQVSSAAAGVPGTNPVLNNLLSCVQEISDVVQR
ALK tyrosine kinase receptor (Homo sapiens), sequence (Q9UM73 19-1620 limits assumed): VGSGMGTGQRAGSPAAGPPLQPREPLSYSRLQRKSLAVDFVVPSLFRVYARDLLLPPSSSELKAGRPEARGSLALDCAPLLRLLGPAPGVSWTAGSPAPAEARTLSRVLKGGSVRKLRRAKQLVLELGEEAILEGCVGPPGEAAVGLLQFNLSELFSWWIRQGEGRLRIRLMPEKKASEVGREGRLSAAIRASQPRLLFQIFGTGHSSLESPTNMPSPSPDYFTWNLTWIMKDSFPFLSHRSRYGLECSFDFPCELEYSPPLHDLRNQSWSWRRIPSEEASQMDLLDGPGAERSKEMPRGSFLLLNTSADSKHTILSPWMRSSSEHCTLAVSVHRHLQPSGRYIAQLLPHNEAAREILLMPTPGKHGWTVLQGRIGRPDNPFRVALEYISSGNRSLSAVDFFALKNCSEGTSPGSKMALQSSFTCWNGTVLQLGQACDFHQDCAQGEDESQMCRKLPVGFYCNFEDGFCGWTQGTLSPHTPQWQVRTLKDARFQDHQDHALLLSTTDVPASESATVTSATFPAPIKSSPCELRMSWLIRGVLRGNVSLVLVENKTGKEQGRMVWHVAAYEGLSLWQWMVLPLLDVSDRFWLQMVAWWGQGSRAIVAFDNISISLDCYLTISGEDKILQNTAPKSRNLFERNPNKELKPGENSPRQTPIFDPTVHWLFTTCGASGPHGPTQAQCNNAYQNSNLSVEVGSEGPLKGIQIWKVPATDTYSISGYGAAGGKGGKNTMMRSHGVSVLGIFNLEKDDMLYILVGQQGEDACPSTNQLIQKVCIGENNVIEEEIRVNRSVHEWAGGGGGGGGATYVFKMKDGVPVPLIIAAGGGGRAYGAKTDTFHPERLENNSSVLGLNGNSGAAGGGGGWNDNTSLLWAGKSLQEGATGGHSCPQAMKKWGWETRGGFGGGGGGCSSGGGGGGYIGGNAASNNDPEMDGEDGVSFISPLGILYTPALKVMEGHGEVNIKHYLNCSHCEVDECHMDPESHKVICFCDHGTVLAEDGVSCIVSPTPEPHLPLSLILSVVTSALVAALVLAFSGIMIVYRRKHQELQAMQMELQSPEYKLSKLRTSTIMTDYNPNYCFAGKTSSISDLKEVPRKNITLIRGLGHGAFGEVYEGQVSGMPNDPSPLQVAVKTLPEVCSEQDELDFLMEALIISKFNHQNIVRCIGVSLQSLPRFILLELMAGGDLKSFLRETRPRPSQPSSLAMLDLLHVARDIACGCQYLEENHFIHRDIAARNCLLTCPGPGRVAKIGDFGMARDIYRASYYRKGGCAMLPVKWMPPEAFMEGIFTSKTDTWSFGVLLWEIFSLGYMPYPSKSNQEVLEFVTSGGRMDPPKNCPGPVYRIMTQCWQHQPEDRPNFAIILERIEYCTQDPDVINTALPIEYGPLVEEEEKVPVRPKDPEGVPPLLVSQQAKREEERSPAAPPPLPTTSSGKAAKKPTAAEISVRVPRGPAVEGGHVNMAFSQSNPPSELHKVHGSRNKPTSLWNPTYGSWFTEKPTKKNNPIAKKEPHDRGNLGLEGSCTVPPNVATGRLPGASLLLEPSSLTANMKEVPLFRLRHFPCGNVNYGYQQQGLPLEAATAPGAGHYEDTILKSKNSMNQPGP

Row | Structure (SMILES) | inhibition [1] [%] | inhibition [2] [%] | inhibition [3] [%] | inhibition [4] [%] | inhibition [5] [%] | inhibition [6] [%] | inhibition [7] [%] | inhibition [8] [%] | inhibition [9] [%] | inhibition [10] [%]
1 | CS(=O)(=O)Nc1ccc(-c2cc(-c3ccccc3)cc(C(N)=O)c2N)cc1 | 0.72 | 1.53 | 2.93 | 3.02 | 7.08 | 0.29 | 2.13 | 2.05 | 7.11 | -4.02
2 | Cn1c(-c2nonc2N)nc2cnccc21 | 1.83 | 4.55 | 0.38 | 4 | 4.6 | 1.93 | 3.93 | 2.62 | 7.75 | -6.37
3 | CC1=C(C(=O)Nc2ccc3[nH]nc(C)c3c2)C(c2ccc(C(F)(F)F)cc2)CC(=O)N1 (stereo not given) | 2.86 | 4.61 | 1.36 | 7.68 | 9.26 | 3.26 | 6.8 | 7.56 | 7.08 | -3.17
4 | COc1ccc(Nc2ncc(-c3ccccc3)o2)cc1OC | 18.9 | 11.1 | 54.3 | 7.03 | 58 | 1.69 | 4.78 | 9.21 | 57.1 | 0.18
5 | OCCCNc1nccc(-c2c(-c3ccc(F)cc3)nn3cc(C(F)(F)F)ccc23)n1 | 1.6 | 4.75 | 4.88 | 6.03 | 11.5 | 1.23 | 2.86 | 3.63 | 7.2 | -4.91
6 | CNC(=O)c1cncc(/C=C/c2ccccc2C)c1 | 4.28 | 6.17 | 31.7 | 5.99 | 25.9 | 4.09 | 4.22 | 6.78 | 16.1 | -3.18
7 | O=C(O[C@H]1CN[C@H](C#Cc2cc3ncnc(Nc4ccc5c(cnn5Cc5ccccc5)c4)c3s2)C1)N1CCOCC1 | 0.36 | -0.26 | 0.7 | -0.22 | 2.55 | -0.47 | 0.05 | -0.58 | 2.25 | 0.41
8 | O=C1Nc2ccccc2/C1=C1\CCc2cc(O)ccc21 | 16.2 | 5 | 15.6 | 3.68 | 15 | 5.54 | 25.4 | 2.63 | 9.37 | -8.77
9 | CC(C)c1ccc(-c2cc(-c3c[nH]nc3-c3ccccn3)ccn2)cc1 | 0.44 | 1.59 | 22.1 | 7.53 | 45.5 | 1.28 | 3.08 | 8.41 | 16.6 | -1.3
10 | CNC(=O)c1sc(-n2cnc3cc(OC)c(OC)cc32)cc1OCc1ccccc1C(F)(F)F | 4.16 | 2.46 | 10.3 | 8.39 | 17.2 | 3.52 | 5.76 | 5.79 | 13.2 | -4.3
11 | NS(=O)(=O)c1ccc(N/N=C2\C(=O)Nc3cccc(CCc4ccncc4)c32)cc1 | 6.34 | 3.29 | 8.15 | 3.11 | 4.4 | 1.31 | 4.47 | 2.11 | 3.55 | -0.12
12 | NS(=O)(=O)c1cccc(N/C=C2\C(=O)Nc3ccccc32)c1 | 8.55 | 5.67 | 11 | 3.17 | 10.9 | 2.94 | 12.7 | 4.2 | 13.3 | -7.48
13 | c1ccc(-c2n[nH]cc2-c2ccnc(-c3ccc(OCCn4ccnc4)cc3)c2)nc1 | 7.34 | 31.8 | 78.8 | 30.5 | 68.8 | -0.73 | 3.68 | 5.73 | 56.4 | -0.5
14 | Cc1ccc(-c2cc3c(NC(=O)C4CC4)ncnc3o2)cc1 | 14 | 7.48 | 29.1 | 5.87 | 30.4 | 4.09 | 10.7 | 3.64 | 2.5 | -6.86
15 | COc1cccc(-n2ncc3c(N/N=C/c4ccc(C(=O)NCCN(C)C)cc4)ncnc32)c1 | 95 | 93.3 | 94.5 | 81.7 | 83.1 | 3.26 | 8.56 | 73.3 | 82 | 3.3
